The source of these data is PubChem BioAssay (EPA / NIEHS).

The source made the active and inactive calls. The calls were made as follows: active = hit-call score of the fitted dose curve at least 0.9, where 1 is the maximum; inactive = score below 0.9.

Experiment [1] in a line: ATG_NFI_CIS: Attagene CIS-FACTORIAL HepG2 Assay for human Nuclear Factor I (NFI) (AID 2282989). Conditions: HepG2 cis-regulatory reporter, NFI response element transcription; actives raise or lower the signal. In short, it runs like this: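 Reporter transcription driven by endogenous transcription factors in HepG2 cells; 24 h treatment. Quantitation by labelled RT-PCR fragments on capillary electrophoresis, gain- or loss-of-signal relative to DMSO.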

In experiment [2] the target is Myc proto-oncogene protein (Homo sapiens) (UniProt P01106). The experiment can be described thus: ATG_Myc_CIS: Attagene CIS-FACTORIAL HepG2 Assay for human Myelocytomatosis (Myc) Proto-Oncogene Transcription Factor (AID 2282990). Conditions: HepG2, Attagene cis-reporter transcription factor activity; actives raise or lower the signal. In short, it runs like this: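 Fluorescence intensity of reporter-specific cDNA fragments, separated by capillary electrophoresis, gives the signal. Transfected HepG2 cells carrying cis-promoter reporter constructs are incubated with compound for 24 h; DMSO serves as baseline.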

Experiment [3] in a line: ATG_NF_kB_CIS: Attagene CIS-FACTORIAL HepG2 Assay for human Nuclear Factor Kappa B (NF-kB) (AID 2282991). As to conditions: HepG2 Attagene cis-factorial NF-kB reporter mRNA; actives raise or lower the signal. In short, it runs like this: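 Measures mRNA induction of an NF-kB-responsive cis-element reporter in HepG2 cells transfected with multiple reporter units, sampled 24 h post-dosing; quantified by fluorescence after RT-PCR and capillary electrophoresis, fitted for activation or inhibition against DMSO.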

The nature of experiment [4]: ATG_NRF2_ARE_CIS: Attagene CIS-FACTORIAL HepG2 Assay for human Nuclear Factor Erythroid 2 Related Factor 2 (NFR2) response to Antioxidant Response Elements (ARE) (AID 2282992).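 As to AC50: reporter mRNA level measured by RT-PCR and capillary electrophoresis fluorescence.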 As to conditions: HepG2 Attagene ARE/NRF2 reporter, transcription factor activity; actives raise or lower the signal. In short, it runs like this: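 HepG2 cells transiently transfected with multiplexed cis-regulated reporter transcription units measure endogenous transcription factor activity. Reporter mRNA at 24 h is quantified by RT-PCR, fluorescent labelling and capillary electrophoresis, with bidirectional fitting relative to DMSO.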

Experiment [5] can be described thus: ATG_Oct_MLP_CIS: Attagene CIS-FACTORIAL HepG2 Assay for human Octamer-Binding Transcription Factor (Oct) (AID 2282993). Conditions: HepG2 Attagene cis-factorial Oct reporter, mRNA; actives raise or lower the signal. In short, it runs like this: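 Transfected HepG2 cells, 24 h treatment. Reporter mRNA quantified by RT-PCR–capillary electrophoresis; bidirectional fitting against DMSO.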

For experiment [6], the target named is Cellular tumor antigen p53 (Homo sapiens) (UniProt P04637). The experiment can be described thus: ATG_p53_CIS: Attagene CIS-FACTORIAL HepG2 Assay for human p53 Transcription Factor (AID 2282994). Conditions: HepG2 p53 cis-element reporter, Attagene mRNA; actives raise or lower the signal. In short, it runs like this: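 HepG2 cells transiently transfected with multiplexed cis-regulated reporter transcription units read endogenous TF activity. After 24 h compound exposure, reporter mRNA was quantified by RT-PCR, fluorescent labelling, HpaI digestion and capillary electrophoresis; bidirectional fits versus DMSO baseline.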

A short description of experiment [7]: BSK_3C_uPAR: BioMAP Diversity Plus: 3C Assay for Urokinase-type plasminogen activator receptor (uPAR) Biomarker Activity (AID 2282998). Conditions: BioMAP 3C HUVEC, uPAR biomarker ELISA; actives raise or lower the signal. In short, it runs like this: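 Readout: ELISA for surface uPAR. System: human umbilical vein endothelial primary cells, 24 h after chemical exposure. Analysis: bidirectional fit, DMSO baseline.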

The nature of experiment [8]: BSK_3C_VCAM1: BioMAP Diversity Plus: 3C Assay for Vascular cell adhesion molecule 1 (VCAM1) Biomarker Activity (AID 2282999). Conditions: BioMAP 3C HUVEC, VCAM1 ELISA, cytokine-stimulated; actives raise or lower the signal. In short, it runs like this: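 Human umbilical vein endothelial cells (3C system), biomarker read by ELISA 24 h after dosing; bidirectional fit against DMSO baseline. Cytotoxicity tracked by SRB total-protein staining in parallel cultures at biomarker time.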

Experiment [9] can be described thus: BSK_4H_Eotaxin3: BioMAP Diversity Plus: 4H Assay for Eotaxin 3 Biomarker Activity (AID 2283000).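 As to outcome: CCL26 protein level quantified by ELISA in parallel with SRB cytotoxicity check.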 As to conditions: primary human endothelial cells (HUVEC); actives raise or lower the signal. In short, it runs like this: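 Endothelial primary cells (human umbilical vein) exposed to compound for 24 h. ELISA detection of Eotaxin-3.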
The nature of experiment [10]: BSK_3C_TissueFactor: BioMAP Diversity Plus: 3C Assay for Tissue Factor Biomarker Activity (AID 2282997). As to conditions: BioMAP 3C HUVEC, tissue factor biomarker readout; actives raise or lower the signal. In short, it runs like this: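 Values derive from bidirectional curve fitting against DMSO of Tissue Factor ELISA signals, taken 24 h after dosing primary human umbilical vein endothelial cells.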

Myc proto-oncogene protein (Homo sapiens), sequence (P01106 whole entry, looked up, the tested form may be a part): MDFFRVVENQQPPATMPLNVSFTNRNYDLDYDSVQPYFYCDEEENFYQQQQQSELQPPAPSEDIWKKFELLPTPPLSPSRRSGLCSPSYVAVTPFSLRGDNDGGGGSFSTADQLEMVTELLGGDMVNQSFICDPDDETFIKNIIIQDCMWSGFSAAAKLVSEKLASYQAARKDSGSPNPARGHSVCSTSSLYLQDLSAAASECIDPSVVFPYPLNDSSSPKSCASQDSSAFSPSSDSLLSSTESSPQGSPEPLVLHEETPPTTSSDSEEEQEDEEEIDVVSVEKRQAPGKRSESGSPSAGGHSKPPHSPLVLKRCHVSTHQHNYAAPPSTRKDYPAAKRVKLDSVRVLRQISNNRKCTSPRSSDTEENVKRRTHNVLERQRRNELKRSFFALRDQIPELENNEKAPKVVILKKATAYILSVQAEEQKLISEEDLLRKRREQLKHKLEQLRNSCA
Cellular tumor antigen p53 (Homo sapiens), sequence (P04637 whole entry, looked up): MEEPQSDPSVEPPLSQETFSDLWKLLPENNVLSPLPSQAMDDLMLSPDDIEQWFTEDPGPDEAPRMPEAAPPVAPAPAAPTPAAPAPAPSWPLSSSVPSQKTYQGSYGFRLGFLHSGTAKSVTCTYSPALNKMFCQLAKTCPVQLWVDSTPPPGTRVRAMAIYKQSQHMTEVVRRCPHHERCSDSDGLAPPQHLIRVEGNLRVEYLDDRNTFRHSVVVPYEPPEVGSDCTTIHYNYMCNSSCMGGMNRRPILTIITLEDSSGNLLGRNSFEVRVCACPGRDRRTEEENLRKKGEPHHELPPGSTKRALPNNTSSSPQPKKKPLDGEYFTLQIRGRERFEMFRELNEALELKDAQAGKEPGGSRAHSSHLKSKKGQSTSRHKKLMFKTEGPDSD

Regarding `CCC12COCN1COC2`, the compound was classed as inactive in experiment [1], in [2], in experiment [3], in experiment [4], in experiment [5] and in experiment [6]. The result in [7], in [8] and in [9] was inactive.
As to `O=[N+]([O-])c1ccc(Oc2ccc(Cl)cc2Cl)cc1`, the compound was classed as inactive in experiment [1], in experiment [2], in [3], in experiment [4], in experiment [5] and in experiment [6]. Moreover, the outcome in experiment [8] was inactive. For the same compound, the AC50 in experiment [7] was 9.38 µM (active); in experiment [9] it was 33.6 µM (active).
For the compound `c1ccc(NNc2ccccc2)cc1`, the compound was classed as inactive in experiment [1], in [2], in experiment [3], in experiment [5], in experiment [6] and in experiment [8]. For the same compound, in experiment [9], the result was inactive. Moreover, the AC50 in experiment [4] was 27.8 µM (active).
As to `CN(C)C(=O)Nc1ccc(Cl)cc1`, the compound was called inactive in experiment [1], in [2], in experiment [3], in [4], in experiment [5] and in [6]. For the same compound, the outcome in experiment [8] and in experiment [9] was inactive.
On to `Clc1ccc(C(c2ccc(Cl)cc2)C(Cl)(Cl)Cl)cc1`, for which the AC50 in experiment [1] was 42.1 µM (active); in [4] it was 36.4 µM (active); in [10], 27.7 µM (active); in [8], 27.5 µM (active); in experiment [9], 30.1 µM (active). The compound was classed as inactive in [2], in experiment [3], in experiment [5] and in experiment [6].
Regarding `c1ccc2c(c1)-c1cccc3cccc-2c13`, the compound was called inactive in [1], in experiment [2], in experiment [3], in experiment [4], in experiment [5] and in [6]. The outcome in [8] and in experiment [9] was inactive.
Take `O=C(Oc1ccc(Br)cc1)N1CCN2CCC1CC2`: the compound was classed as inactive in experiment [1], in [2], in experiment [4], in experiment [5], in [7] and in experiment [8]. Further, in experiment [9], the outcome was inactive. The AC50 in experiment [3] was 60.9 µM (active); in experiment [6], 64.9 µM (active).
Regarding `CN(C)[C@@H]1C(=O)C(C(N)=O)=C(O)[C@@]2(O)C(=O)C3=C(O)c4c(O)cccc4[C@@](C)(O)[C@H]3C[C@@H]12`, the call in experiment [1], in experiment [2], in experiment [3], in experiment [4], in experiment [5] and in experiment [6] was inactive. The outcome in [7], in experiment [8] and in [9] was inactive.
In the case of `c1ccc2c(c1)oc1ccccc12`, the outcome in experiment [1], in experiment [2], in experiment [3], in [4], in [5] and in experiment [6] was inactive. Besides, the outcome in [8] and in [9] was inactive.
Turning to `CCCCCCCCn1sccc1=O`, the AC50 in [1] was 17.2 µM (active); in experiment [2] it was 17.5 µM (active); in experiment [3], 21.1 µM (active); in [5], 15.9 µM (active); in experiment [6] it was 19.9 µM (active); in experiment [8] it was 9.3 µM (active). Besides, the AC50 in [9] is 9.13 µM (active). Also, the compound was called inactive in experiment [4].
As for `CCCCCCCCOC(=O)c1ccc(C(=O)OCCCCCCCC)c(C(=O)OCCCCCCCC)c1`, the result in experiment [1], in experiment [2], in [3], in experiment [4], in experiment [5] and in [6] was inactive. Besides, the outcome in [8] and in [9] was inactive.
In the case of `CCCSC(=O)N(CCC)CCC`, the outcome in experiment [1], in experiment [2], in experiment [3], in experiment [4], in experiment [5] and in experiment [6] was inactive. Further, the outcome in experiment [7], in experiment [8] and in [9] was inactive.
On to `Nc1ccc(Cc2ccc(N)cc2)cc1`, for which the compound was classed as inactive in experiment [1], in experiment [2], in [3], in experiment [4], in [5] and in experiment [6]. For the same compound, the result in [8] and in [9] was inactive.
As to `Nc1ccc(Cl)cc1N`, the result in experiment [1], in experiment [2], in [3] and in experiment [7] was inactive. In addition, the AC50 in experiment [4] is 5.68 µM (active); in [5], 29.5 µM (active); in experiment [6] it was 8.6 µM (active); in [8] it was 4.34 µM (active); in experiment [9], 2.15 µM (active).
For the compound `OCCOCCO`, the compound was classed as inactive in experiment [1], in experiment [2], in [4], in [5], in experiment [8] and in [9].
`ClC1=C(Cl)[C@]2(Cl)[C@H]3[C@H]([C@@H]4C=C[C@H]3C4)[C@@]1(Cl)C2(Cl)Cl`: the compound was called inactive in experiment [1], in [2] and in experiment [6]. The AC50 in [4] was 50.5 µM (active); in [5], 25.1 µM (active); in experiment [7] it was 16.1 µM (active); in experiment [8], 28.7 µM (active); in [9] it was 34.1 µM (active).
Turning to `[Cl-].[Cl-].[Hg+2]`, the result in experiment [1], in experiment [2] and in experiment [5] was inactive. The half-maximal activity concentration (AC50) in [4] was 5.59 µM (active); in experiment [6] it was 55.4 µM (active); in experiment [8], 20 µM (active); in experiment [9], 30.9 µM (active).
Take `CCOc1cccc(C2(N3CCN(c4ccccc4)CC3)CCC(C)CC2)c1` (stereo not drawn): the result in experiment [1], in [2], in [4], in experiment [5], in experiment [6] and in experiment [8] was inactive. Also, the outcome in experiment [9] was inactive.
`Nc1ccc(N=Nc2ccccc2)cc1`: the outcome in [1], in [2], in [6], in experiment [8] and in experiment [9] was inactive. In addition, the AC50 in [4] is 3.6 µM (active); in experiment [5] it was 36.2 µM (active).
For the compound `CNC(=O)Oc1cccc2c1OC(C)(C)C2`, the result in experiment [1], in [2], in experiment [4], in experiment [5], in experiment [6] and in experiment [8] was inactive. Also, the result in experiment [9] was inactive.
Regarding `CC(C)COC(=O)c1ccccc1C(=O)OCC(C)C`, the compound was classed as inactive in experiment [1], in experiment [2] and in experiment [9]. Besides, the AC50 in [4] is 36 µM (active); in experiment [5] it was 83 µM (active); in experiment [10] it was 12.4 µM (active); in experiment [8], 26.8 µM (active).
